# Measured values taken from PubChem BioAssay (NCI).
# Compounds without any hit were thinned out: in the full panel of roughly 79,000, 15% have a hit. Values without a mark were called inactive. Calls of active or inactive are those of the source. No stated cut-off is given here; in the data, active means growth inhibition above about 70%; inactive means the rest.
# What was measured:
# [1] = NCI Yeast Anticancer Drug Screen. Data for the wt1 strain (AID 149);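 further: 0% = growth of vehicle-treated wt1 cultures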; conditions: S. cerevisiae wt1 strain (SPY 50644) growth inhibition, hits give high values
# Outline: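 Growth inhibition read against vehicle controls after compound exposure of the wt1 yeast strain.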
# [2] = NCI Yeast Anticancer Drug Screen. Data for the rad50EPP+ strain (AID 151);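 further: 0% = growth of vehicle-treated control cultures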; conditions: S. cerevisiae rad50 mutant strain, hits give high values
# Outline: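 Measured: growth inhibition of rad50EPP+ yeast. Reference: vehicle-treated controls. Screen uses strains with defined genetic alterations in DNA damage repair or cell cycle control.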
# [3] = NCI Yeast Anticancer Drug Screen. Data for the mgt1 strain (AID 153); conditions: S. cerevisiae mgt1 mutant growth inhibition, hits give high values
# Outline: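 Compounds were applied to mgt1 mutant yeast, and growth was then compared against vehicle-treated control cultures to give percent inhibition.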
# [4] = NCI Yeast Anticancer Drug Screen. Data for the rad50 strain (AID 155);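 further: 0% = growth of vehicle-only cultures of the same strain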; conditions: S. cerevisiae rad50 strain growth inhibition, hits give high values
# Outline: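 Readout: growth inhibition relative to vehicle-treated cultures. Compound exposure was carried out in a genetically defined yeast strain deficient in DNA damage repair.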
# [5] = NCI Yeast Anticancer Drug Screen. Data for the mec2-1 strain (AID 157); conditions: S. cerevisiae mec2-1 strain, hits give high values
# Outline: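 Compounds were applied to mec2-1 yeast cells. Their growth was then compared with that of vehicle-treated cultures to give growth inhibition.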
# [6] = NCI Yeast Anticancer Drug Screen. Data for the rad14 strain (AID 159);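 further: 0% = growth of vehicle-treated control cultures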; conditions: S. cerevisiae rad14 strain growth inhibition, hits give high values
# Outline: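 Growth inhibition vs vehicle controls; genetically altered yeast strain (DNA damage repair defect) treated with test compounds.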
# [7] = NCI Yeast Anticancer Drug Screen. Data for the sgs1 mgt1 strain (AID 161);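 further: 0% = growth of cultures given vehicle only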; conditions: S. cerevisiae sgs1 mgt1 strain, hits give high values
# Outline: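 Compounds are added to genetically altered yeast, and growth is compared with cultures given vehicle alone to give percent inhibition.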
# [8] = NCI Yeast Anticancer Drug Screen. Data for the CLN2oe strain (AID 163);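 further: 0% = growth of vehicle-only control cultures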; conditions: S. cerevisiae CLN2oe strain, hits give high values
# Outline: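 Cells of an engineered yeast line with disturbed cell-cycle regulation are treated with compound. Inhibition of growth is then calculated relative to the vehicle-treated reference.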
# [9] = NCI Yeast Anticancer Drug Screen. Data for the cln2 rad14 strain (AID 165);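 further: 0% = growth equal to vehicle treated cultures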; conditions: S. cerevisiae cln2 rad14 strain, hits give high values
# Outline: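 Strain: cln2 rad14 yeast, altered in cell cycle control and DNA damage repair. Read-out: growth inhibition vs vehicle.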
# [10] = NCI Yeast Anticancer Drug Screen. Data for the bub3 strain (AID 167); conditions: S. cerevisiae bub3 mutant strain, hits give high values
# Outline: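 Readout: yeast growth inhibition, expressed relative to vehicle-only wells. The test organism is a mutant strain from a panel with lesions in DNA repair or checkpoint genes.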
# [11] = NCI Yeast Anticancer Drug Screen. Data for the wt2 strain (AID 169);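 further: 0% = growth of vehicle-treated yeast cultures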; conditions: S. cerevisiae wt2 strain growth inhibition, hits give high values
# Outline: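 Growth of compound-treated yeast is measured and expressed as inhibition relative to vehicle-only controls.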
# [12] = NCI Yeast Anticancer Drug Screen. Data for the mlh1 strain (AID 171);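 further: 0% = growth of vehicle-treated control cultures of the same strain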; conditions: S. cerevisiae mlh1 strain growth inhibition, hits give high values
# Outline: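 Test agents were incubated with yeast bearing a defined DNA damage repair or cell cycle control alteration; values are growth inhibition normalised to vehicle-treated cultures.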
# [13] = NCI Yeast Anticancer Drug Screen. Data for the sgs1 strain (AID 173);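 further: 0% = growth of vehicle-only control cultures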; conditions: S. cerevisiae sgs1 mutant, hits give high values
# Outline: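 Strain with an altered DNA repair or cell cycle pathway exposed to compound. Growth then measured. Value = inhibition versus vehicle control.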
# [14] = NCI Yeast Anticancer Drug Screen. Data for the mlh1 rad18 strain (AID 175); conditions: S. cerevisiae mlh1 rad18 strain growth inhibition, hits give high values
# Outline: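 A repair-deficient yeast strain is exposed to test compound, and growth is scored relative to vehicle-treated controls.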
# [15] = NCI Yeast Anticancer Drug Screen. Data for the rad18 strain (AID 177); conditions: S. cerevisiae rad18 mutant growth inhibition, hits give high values
# Outline: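 DNA-repair-defective yeast; compound treatment; growth inhibition scored against vehicle.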
# [16] = NCI Yeast Anticancer Drug Screen. Data for the rad52 strain (AID 147);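 further: 0% = growth of vehicle-treated control cultures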; conditions: S. cerevisiae rad52 mutant growth inhibition, hits give high values
# Outline: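 Growth of repair-deficient yeast cells was compared between compound-treated and vehicle-treated cultures to give percent inhibition.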
# [17] = at 5.0 µM (retest, dose inferred, filed as 0.5)
# [18] = at 50.0 µM (retest, dose inferred, filed as 5.0)
smiles,measurement,setting,value
CC(C)(CN1CCCCC1)C(=O)/C=C/c1c(Cl)cccc1Cl,growth inhibition,[1]; at 1.2 µM,10%
same,growth inhibition,[1]; at 3.7 µM,15%
same,growth inhibition,[1]; at 11.0 µM,32%
same,growth inhibition,[1]; at 33.0 µM,93% (active)
same,growth inhibition,[1]; at 100.0 µM,97% (active)
same,growth inhibition,[2]; at 1.2 µM,-2%
same,growth inhibition,[2]; at 3.7 µM,0%
same,growth inhibition,[2]; at 11.0 µM,22%
same,growth inhibition,[2]; at 33.0 µM,50%
same,growth inhibition,[2]; at 100.0 µM,47%
same,growth inhibition,[3]; at 1.2 µM,10%
same,growth inhibition,[3]; at 3.7 µM,37%
same,growth inhibition,[3]; at 11.0 µM,81% (active)
same,growth inhibition,[3]; at 33.0 µM,98% (active)
same,growth inhibition,[3]; at 100.0 µM,99% (active)
same,growth inhibition,[4]; at 1.2 µM,11%
same,growth inhibition,[4]; at 3.7 µM,29%
same,growth inhibition,[4]; [17],2%
same,growth inhibition,[4]; at 11.0 µM,67%
same,growth inhibition,[4]; at 33.0 µM,97% (active)
same,growth inhibition,[4]; [18],99% (active)
same,growth inhibition,[4]; at 50.0 µM,75.8% (active)
same,growth inhibition,[4]; at 100.0 µM,97% (active)
same,growth inhibition,[5]; at 1.2 µM,16%
same,growth inhibition,[5]; at 3.7 µM,20%
same,growth inhibition,[5]; [17],14%
same,growth inhibition,[5]; at 11.0 µM,51%
same,growth inhibition,[5]; at 33.0 µM,94% (active)
same,growth inhibition,[5]; [18],97% (active)
same,growth inhibition,[5]; at 50.0 µM,83.9% (active)
same,growth inhibition,[5]; at 100.0 µM,97% (active)
same,growth inhibition,[6]; at 1.2 µM,44%
same,growth inhibition,[6]; at 3.7 µM,54%
same,growth inhibition,[6]; at 11.0 µM,92% (active)
same,growth inhibition,[6]; at 33.0 µM,99% (active)
same,growth inhibition,[6]; at 100.0 µM,99% (active)
same,growth inhibition,[7]; [17],21%
same,growth inhibition,[7]; [18],98% (active)
same,growth inhibition,[7]; at 50.0 µM,86.9% (active)
same,growth inhibition,[8]; at 1.2 µM,30%
same,growth inhibition,[8]; at 3.7 µM,54%
same,growth inhibition,[8]; at 11.0 µM,79% (active)
same,growth inhibition,[8]; at 33.0 µM,93% (active)
same,growth inhibition,[8]; at 100.0 µM,98% (active)
same,growth inhibition,[9]; [17],55%
same,growth inhibition,[9]; [18],99% (active)
same,growth inhibition,[9]; at 50.0 µM,86.4% (active)
same,growth inhibition,[10]; at 1.2 µM,27%
same,growth inhibition,[10]; at 3.7 µM,49%
same,growth inhibition,[10]; [17],9%
same,growth inhibition,[10]; at 11.0 µM,91% (active)
same,growth inhibition,[10]; at 33.0 µM,98% (active)
same,growth inhibition,[10]; [18],99% (active)
same,growth inhibition,[10]; at 50.0 µM,88.8% (active)
same,growth inhibition,[10]; at 100.0 µM,98% (active)
same,growth inhibition,[11]; at 1.2 µM,19%
same,growth inhibition,[11]; at 3.7 µM,28%
same,growth inhibition,[11]; at 11.0 µM,71% (active)
same,growth inhibition,[11]; at 33.0 µM,98% (active)
same,growth inhibition,[11]; at 100.0 µM,98% (active)
same,growth inhibition,[12]; at 1.2 µM,1%
same,growth inhibition,[12]; at 3.7 µM,14%
same,growth inhibition,[12]; at 11.0 µM,38%
same,growth inhibition,[12]; at 33.0 µM,90% (active)
same,growth inhibition,[12]; at 100.0 µM,97% (active)
same,growth inhibition,[13]; at 1.2 µM,0%
same,growth inhibition,[13]; at 3.7 µM,38%
same,growth inhibition,[13]; at 11.0 µM,73% (active)
same,growth inhibition,[13]; at 33.0 µM,98% (active)
same,growth inhibition,[13]; at 100.0 µM,98% (active)
same,growth inhibition,[14]; [17],30%
same,growth inhibition,[14]; [18],98% (active)
same,growth inhibition,[14]; at 50.0 µM,87.7% (active)
same,growth inhibition,[15]; at 1.2 µM,31%
same,growth inhibition,[15]; at 3.7 µM,57%
same,growth inhibition,[15]; at 11.0 µM,89% (active)
same,growth inhibition,[15]; at 33.0 µM,98% (active)
same,growth inhibition,[15]; at 100.0 µM,98% (active)
COc1cc2oc3ccccc3c(=O)c2cc1CSc1ccccc1N,growth inhibition,[16]; at 1.2 µM,-1%
same,growth inhibition,[16]; at 3.7 µM,1%
same,growth inhibition,[16]; at 11.0 µM,1%
same,growth inhibition,[16]; at 33.0 µM,8%
same,growth inhibition,[16]; at 100.0 µM,8%
same,growth inhibition,[2]; at 1.2 µM,-5%
same,growth inhibition,[2]; at 3.7 µM,1%
same,growth inhibition,[2]; at 11.0 µM,4%
same,growth inhibition,[2]; at 33.0 µM,14%
same,growth inhibition,[2]; at 100.0 µM,16%
same,growth inhibition,[3]; at 1.2 µM,1%
same,growth inhibition,[3]; at 3.7 µM,0%
same,growth inhibition,[3]; at 11.0 µM,-2%
same,growth inhibition,[3]; at 33.0 µM,-2%
same,growth inhibition,[3]; at 100.0 µM,6%
same,growth inhibition,[4]; at 1.2 µM,0%
same,growth inhibition,[4]; at 3.7 µM,0%
same,growth inhibition,[4]; [17],9%
same,growth inhibition,[4]; at 11.0 µM,1%
same,growth inhibition,[4]; at 33.0 µM,6%
same,growth inhibition,[4]; [18],26%
same,growth inhibition,[4]; at 50.0 µM,44.9%
same,growth inhibition,[4]; at 100.0 µM,7%
same,growth inhibition,[5]; at 1.2 µM,-2%
same,growth inhibition,[5]; at 3.7 µM,-1%
same,growth inhibition,[5]; [17],8%
same,growth inhibition,[5]; at 11.0 µM,-1%
same,growth inhibition,[5]; at 33.0 µM,2%
same,growth inhibition,[5]; [18],8%
same,growth inhibition,[5]; at 50.0 µM,-19.2%
same,growth inhibition,[5]; at 100.0 µM,15%
same,growth inhibition,[6]; at 1.2 µM,0%
same,growth inhibition,[6]; at 3.7 µM,-6%
same,growth inhibition,[6]; at 11.0 µM,-5%
same,growth inhibition,[6]; at 33.0 µM,-18%
same,growth inhibition,[6]; at 100.0 µM,-16%
same,growth inhibition,[7]; [17],3%
same,growth inhibition,[7]; [18],48%
same,growth inhibition,[7]; at 50.0 µM,39.8%
same,growth inhibition,[8]; at 1.2 µM,-4%
same,growth inhibition,[8]; at 3.7 µM,3%
same,growth inhibition,[8]; at 11.0 µM,-1%
same,growth inhibition,[8]; at 33.0 µM,2%
same,growth inhibition,[8]; at 100.0 µM,3%
same,growth inhibition,[9]; [17],2%
same,growth inhibition,[9]; [18],34%
same,growth inhibition,[9]; at 50.0 µM,27.5%
same,growth inhibition,[10]; at 1.2 µM,-1%
same,growth inhibition,[10]; at 3.7 µM,2%
same,growth inhibition,[10]; [17],4%
same,growth inhibition,[10]; at 11.0 µM,35%
same,growth inhibition,[10]; at 33.0 µM,54%
same,growth inhibition,[10]; [18],71% (active)
same,growth inhibition,[10]; at 50.0 µM,72.4% (active)
same,growth inhibition,[10]; at 100.0 µM,74% (active)
same,growth inhibition,[11]; at 1.2 µM,-1%
same,growth inhibition,[11]; at 3.7 µM,-2%
same,growth inhibition,[11]; at 11.0 µM,-2%
same,growth inhibition,[11]; at 33.0 µM,3%
same,growth inhibition,[11]; at 100.0 µM,7%
same,growth inhibition,[12]; at 1.2 µM,-5%
same,growth inhibition,[12]; at 3.7 µM,0%
same,growth inhibition,[12]; at 11.0 µM,-1%
same,growth inhibition,[12]; at 33.0 µM,2%
same,growth inhibition,[12]; at 100.0 µM,-7%
same,growth inhibition,[13]; at 1.2 µM,1%
same,growth inhibition,[13]; at 3.7 µM,1%
same,growth inhibition,[13]; at 11.0 µM,5%
same,growth inhibition,[13]; at 33.0 µM,15%
same,growth inhibition,[13]; at 100.0 µM,20%
same,growth inhibition,[14]; [17],15%
same,growth inhibition,[14]; [18],31%
same,growth inhibition,[14]; at 50.0 µM,39.9%
same,growth inhibition,[15]; at 1.2 µM,-14%
same,growth inhibition,[15]; at 3.7 µM,-7%
same,growth inhibition,[15]; at 11.0 µM,-12%
same,growth inhibition,[15]; at 33.0 µM,8%
same,growth inhibition,[15]; at 100.0 µM,3%
